Rows were chosen to be rich in hits. Some 4.8% of all compounds tested hit in one or more screens of this group.
DAX1 inh-1: DAX1 (NR0B1) inhibitors on StAR promoter, primary screen, cell-based, luminescence, SF-1 (NR5A1), full-length DAX-1; AID 652010, 2013; inhibition, % at 6.8 µM; HEK293T StAR-luciferase reporter, SF-1/DAX-1 repression relief; 370,000 compounds, 1.1% hits;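 active = inhibition above the mean over all tested compounds plus 3 SD, cut at about 3.6% in these data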;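 note: higher inhibition means more luminescence from relief of DAX-1 repression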
DAX1 inh-2: DAX1 (NR0B1) inhibitors, primary screen, cell-based, HEK293, Gal4-DAX1, luciferase luminescence | HEK293 Gal4-DAX1 luciferase reporter | inhibition, % at 6.75 µM | 340,000 compounds, 0.99% hits;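 active = inhibition above the mean over all tested compounds plus 3 SD, cut at about 4.2% in these data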;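 note: inhibition shows as a rise in luminescence from relieved DAX1 repression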
Target sequence (P51843 207-470 limits assumed): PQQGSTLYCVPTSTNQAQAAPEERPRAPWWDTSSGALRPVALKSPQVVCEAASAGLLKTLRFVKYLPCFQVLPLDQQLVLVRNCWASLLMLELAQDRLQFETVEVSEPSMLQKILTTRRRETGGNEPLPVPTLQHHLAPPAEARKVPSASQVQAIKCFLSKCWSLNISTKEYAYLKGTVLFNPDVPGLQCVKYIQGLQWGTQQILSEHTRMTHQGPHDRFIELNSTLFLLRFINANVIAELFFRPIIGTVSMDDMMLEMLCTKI
NR1D1 modulator: modulators of Rev-erb alpha DNA binding, primary screen, biochemical, FITC-DNA, fluorescence polarization, uHTS; Nuclear receptor subfamily 1 group D member 1 (Homo sapiens), P20393; Rev-erbα–FITC-DNA binding, 90 min; activity, % at 10 µM; 370,000 compounds, 0.79% hits; AID 1259318, 2017;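 active = activity above about 14%, limit read from the data; passing the limit was not always enough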
hgDAF12 agonist: H. glycines DAF-12 receptor agonists, primary screen, cell-based, luminescence, HEK293, GAL4 fusion, UAS-luciferase. HEK293 GAL4-hgDAF12 UAS-luciferase reporter, agonist luminescence; normalized to butyrate control. Nuclear hormone receptor DAF-12 (Heterodera glycines), GAL4 fusion. 370,000 compounds, 1.8% hits. AID 687014, 2013. activation, % at 6.8 µM;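 active = activation above a cutoff set at the mean of all screened compounds plus 3 SD, cut at about 10% in these data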
ssDAF12 agonist: S. stercoralis DAF-12 nuclear receptor activators, primary screen, cell-based, luminescence, HEK293, GRIP1 co-expression, lit1-tk-luc; AID 652126, 2013; activation, % at 6.8 µM; HEK293 ssDAF-12/GRIP1 lit1-tk-luc reporter; % of 3 µM dafachronic acid response; Nuclear hormone receptor DAF-12 (Strongyloides stercoralis); 370,000 compounds, 1% hits;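 active = activation above the mean over all tested compounds plus 3 SD, cut at about 0.9% in these data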
hcDAF12 agonist: H. contortus DAF-12 nuclear receptor activators, primary screen, cell-based, luminescence, HEK293, lit1-tk-luc reporter. HEK293 hcDAF-12 lit1-tk-luc reporter; 0% DMSO, 100% Δ7-dafachronic acid. activation, % at 6.8 µM. 370,000 compounds, 1.4% hits. AID 652067, 2013;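 active = activation above the mean of all tested compounds plus 3 SD, cut at about 5.5% in these data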
LXRb hcDAF ctr: LXR agonists, Gal4 luciferase reporter, confirmation, counter-screen for hcDAF-12 agonist project, cell-based, luminescence, HEK293, H. contortus campaign; shares compounds with hcDAF12 agonist; HEK293 Gal4-LXR tk-luc reporter, 24 h; normalized: DMSO 0%, positive control 100%; activation, % at 6.8 µM; 3,400 tested, under 10 active; AID 743027, 2013;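 active = mean percent activation of the reporter above a cutoff set as the average over tested compounds plus their standard deviation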
Target sequence (P55055 whole entry, looked up, the tested form may be a part): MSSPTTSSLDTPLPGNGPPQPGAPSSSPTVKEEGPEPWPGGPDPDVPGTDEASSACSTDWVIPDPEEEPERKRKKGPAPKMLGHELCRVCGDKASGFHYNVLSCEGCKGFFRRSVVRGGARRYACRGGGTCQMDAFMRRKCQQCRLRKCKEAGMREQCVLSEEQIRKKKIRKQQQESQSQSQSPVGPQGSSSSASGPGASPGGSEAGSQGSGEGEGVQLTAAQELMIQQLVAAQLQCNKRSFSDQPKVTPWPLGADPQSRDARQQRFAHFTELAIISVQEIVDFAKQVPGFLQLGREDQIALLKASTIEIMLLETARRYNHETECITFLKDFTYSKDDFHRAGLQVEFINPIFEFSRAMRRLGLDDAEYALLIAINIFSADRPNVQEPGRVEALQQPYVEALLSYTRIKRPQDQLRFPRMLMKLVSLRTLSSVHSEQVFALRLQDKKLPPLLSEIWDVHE
hcDAF12 conf: H. contortus DAF-12 receptor agonists, confirmation, cell-based, luminescence, HEK293, lit1-tk-luc, triplicate | shares compounds with hcDAF12 agonist | HEK293 hcDAF-12 lit1-tk-luc reporter; % of Δ7-dafachronic acid response | activation, % at 6.8 µM | 3,400 compounds, 61% hits;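 active = mean activation across triplicate tests above the threshold derived from the earlier primary screen, cut at about 5.5% in these data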
Of the large screens only hits and unclear results are named; the others gave an inactive call (follow-up assays come after a bar, where shown).

Cc1onc(-c2c(Cl)cccc2Cl)c1NC(=O)N1CCSCC1	DAX1 inh-2 4.2, hgDAF12 agonist 11, ssDAF12 agonist 1.8, hcDAF12 agonist 8.0 | LXRb hcDAF ctr inactive | hcDAF12 conf inactive
Cc1ccccc1NC(=O)O[C@H]1CC[C@@]23CCCN2C(=O)CCC[C@H]3[C@H]1C	none (no result: DAX1 inh-1, DAX1 inh-2)
COc1ccc2c(C(=O)CN3CCSCC3)c[nH]c2c1	hcDAF12 agonist 6.6 | LXRb hcDAF ctr inactive | hcDAF12 conf inactive
COc1ccc(-c2nc3n(c2C)CCC3)cc1	none
Cc1cc2ncc(-c3ncc(C(F)(F)F)cc3Cl)cn2n1	hgDAF12 agonist 12, hcDAF12 agonist 8.3 | LXRb hcDAF ctr inactive | hcDAF12 conf 6.7
Cc1c(C(=O)Nc2nccs2)oc2ccc(Br)cc12	DAX1 inh-1 4.1, ssDAF12 agonist 2.3, hcDAF12 agonist 9.2 | LXRb hcDAF ctr inactive | hcDAF12 conf 13
Cc1cc(C)c(C#N)c(SCC(=O)Nc2ccccc2C)n1	none
COc1ccc(CCn2c(=N)c(C(=O)NCC3CCCO3)cc3c(=O)n4ccccc4nc32)cc1 (stereo not given)	none
COc1ccccc1-c1nnc(SCc2nc3ccccc3s2)n1C	hcDAF12 agonist 8.6 | LXRb hcDAF ctr inactive | hcDAF12 conf inactive
Cc1ccc2[nH]c(=O)c(C(c3nnnn3C3CCCC3)N3CCCc4ccccc43)cc2c1 (stereo not given)	hcDAF12 agonist 6.7 | LXRb hcDAF ctr inactive | hcDAF12 conf inactive
Cc1cc(C)cc(NC(=O)CSc2nccn2Cc2ccco2)c1	none
CCCn1c(=O)c2c(nc(Br)n2CCC)n(C)c1=O	none
CC(=O)c1sc(NC(=O)COc2ccc([N+](=O)[O-])cc2)nc1C	none
COc1n[nH]c(C(=O)Nc2nc3ccccc3s2)c1[N+](=O)[O-]	hcDAF12 agonist 8.0 | LXRb hcDAF ctr inactive | hcDAF12 conf 6.1
Cc1cccc(N2CN=c3s/c(=C\c4ccccn4)c(=O)n3C2)c1	hcDAF12 agonist 10 | LXRb hcDAF ctr inactive | hcDAF12 conf inactive
CC(C)C(=O)Nc1ccc(NC(=O)c2cc3ccccc3o2)cc1	none
CCN(CC)S(=O)(=O)c1ccc2c(c1)N(CC(=O)Nc1ccc(NC(C)=O)cc1)C(=O)CO2	hcDAF12 agonist 6.8 | LXRb hcDAF ctr inactive | hcDAF12 conf inactive
NNc1nc2ccc(F)cc2s1	hcDAF12 agonist 10.0 | LXRb hcDAF ctr inactive | hcDAF12 conf inactive
COCCCN1C(=O)[C@H](CC(=O)NCCc2ccccc2OC)[C@]2(C(=O)OC)CCCCC=C12	none (no result: DAX1 inh-2)
Cc1ccc(-n2c(C(C)C)nc3oc4ccccc4c(=O)c3c2=O)cc1	DAX1 inh-2 6.0, hgDAF12 agonist 12, ssDAF12 agonist 2.9, hcDAF12 agonist 12 | LXRb hcDAF ctr inactive | hcDAF12 conf 13
CCSc1ncc(/C=N/Nc2ccc(Cl)cc2)n1C	ssDAF12 agonist 1.6, hcDAF12 agonist 11.6 | LXRb hcDAF ctr inactive | hcDAF12 conf 10.0
CCOC(=O)C1=NOC(C(C)=O)(C(=O)Nc2cc(C)cc(C)c2)C1 (stereo not given)	none (no result: DAX1 inh-2)
O=C1CCOc2cc(OCc3ccccc3)ccc21	hgDAF12 agonist 12, hcDAF12 agonist 9.2 | LXRb hcDAF ctr inactive | hcDAF12 conf 6.2
Brc1ccc(-c2csc(N3CCC(c4nn[nH]n4)CC3)n2)cc1	none (no result: DAX1 inh-1, DAX1 inh-2)
CC(=O)Cn1nnc(-c2ccc(C(F)(F)F)cc2)n1	none
COc1ccc(OC)c(C(=O)Nc2c(O)ccc3ccccc23)c1	hcDAF12 agonist 7.0 | LXRb hcDAF ctr inactive | hcDAF12 conf 6.1
Nc1ccc2ccc(NS(=O)(=O)N3CCCCC3)cc2c1	none (no result: DAX1 inh-2)
COc1ccc2nc(N/C(N)=N/C(=S)Nc3cccc(C)c3)nc(C)c2c1	none
COc1ccc(C2CC(c3cccs3)=NN2S(C)(=O)=O)cc1 (stereo not given)	none
CC(C)C[C@@H](CCCc1ccccc1)CCC(=O)N(c1ccccc1)c1ccccc1	none (no result: DAX1 inh-2)
Cc1nn2c3ccccc3nc2c2ccccc12	hcDAF12 agonist 7.5 | LXRb hcDAF ctr inactive | hcDAF12 conf 7.1
CCCN1CCN(C(=S)Nc2ccc([N+](=O)[O-])cc2)CC1	hcDAF12 agonist 9.1 | LXRb hcDAF ctr inactive | hcDAF12 conf inactive
COC(=O)C1CN(Cc2cn(Cc3ccc(F)cc3)nn2)CCS(=O)(=O)N1Cc1ccccc1 (stereo not given)	none (no result: DAX1 inh-2)
Cc1cc(SCC(=O)c2cccs2)nc2ccccc12	hcDAF12 agonist 8.8 | LXRb hcDAF ctr inactive | hcDAF12 conf inactive
CSc1ccccc1-c1nnc(-c2ccccc2)o1	DAX1 inh-1 4.4, hgDAF12 agonist 12.9, ssDAF12 agonist 2.2, hcDAF12 agonist 11.5 | LXRb hcDAF ctr inactive | hcDAF12 conf 11.7
CCCCOCCCNC(=O)C[C@@H]1C[C@]2(C(=O)OCC)CCC3=C2N(CCC3)C1=O	none (no result: DAX1 inh-2)
CCCOc1ccc(CN(CCO)CCO)cc1[N+](=O)[O-]	hcDAF12 agonist 7.3 | LXRb hcDAF ctr inactive | hcDAF12 conf inactive
CCc1ccc(OCC(=O)NC(C)(C)C)cc1	hcDAF12 agonist 11 | LXRb hcDAF ctr inactive | hcDAF12 conf inactive
CN(C)CCn1c(NC(=O)c2ccc(Cl)cc2)nc2ccccc21	DAX1 inh-1 3.8, hcDAF12 agonist 7.1 | LXRb hcDAF ctr inactive | hcDAF12 conf 9.9

Bioassay records: PubChem, several laboratories
